64 molecules from PubChem BioAssay AID1986 (Sanford-Burnham Center for Chemical Genomics, 2009) can be followed below.

The nature of this experiment: inhibitors of HIV fusion peptide binding, primary screen, biochemical, uHTS, fluorescence dequenching (AID 1986). Particulars: cell-free peptide binding, 30 min, stronger effect = higher value.
[1] abbreviates: measured here: repeat confirmation average inhibition, at 18.6 µM.

In all, about 290,000 compounds went through this assay and about 890 (0.31%) were called active. No stated cut-off is given here; in the data, active means inhibition mostly above about 52% (no sharp cut-off); inactive means mostly below about 76%. The list comes from a sample in which actives are over-represented; it also holds similar structures and randomly drawn compounds.

`CCCN(CCC)Cc1cc2ccccc2c2c1COC2`: the inhibition (at 20 µM) was 1.9% (inactive).

Consider `Cc1ccc(O)c(C(=O)c2cc(C#N)c(=O)n(-c3nccs3)c2)c1`, for which, under “at 20 µM”, the inhibition was 143% (inactive). Consider `O=C(Nc1c2c(nn1-c1ccc([N+](=O)[O-])cc1)CS(=O)(=O)C2)C1CC1`, for which the inhibition (at 20 µM) was 0.9% (inactive). On the same count and under the same terms, the figure for `COc1cccc(/C=C2/C(=O)NN(c3ccccc3)C2=O)c1` is 15.8% (inactive).

For the molecule `Nc1c(-c2cccc(Cl)c2)cnn1-c1ccccc1`, for the setting “at 20 µM”, the inhibition is -1.8% (inactive).

On to `CSc1nc(-c2ccco2)cc(-c2ccccc2)c1C#N`, for which the inhibition (at 20 µM) is -1.1% (inactive). Consider `c1ccc(-c2csc(-c3ccncc3)n2)cc1`, for which, under “at 20 µM”, the inhibition is 0.1% (inactive). The same measure, in the same setting: the figure for `O=C(Nc1cccc(-c2nc3cc(Cl)ccc3o2)c1)C1CCCO1` (stereo unspecified) is 1% (inactive); for `COC(=O)c1ccc(COc2ccccc2/C=N/Nc2cccc(C(=O)O)c2)cc1` it is 37% (inactive); for `CCC(C)NC(=O)C1CCC(CNS(=O)(=O)c2ccccc2)CC1` (stereo unspecified) it is -0.4% (inactive). Still for that read-out and setting: the figure for `Oc1c(C(Nc2ccccn2)c2cccnc2)cc(Cl)c2cccnc12` (stereo unspecified) is -3.6% (inactive). For the molecule `COC(=O)C[n+]1cccc2ccccc21`, the inhibition reads like this: (at 20 µM) 78.3% (active); under setting [1], 65.6%.

Regarding `CN=C(Nc1ccc(C(=O)OC)s1)c1ccc(Cl)cc1`, where the note is “at 20 µM”, the inhibition was 0.5% (inactive).

In the case of `O=C(c1nc2ccccn2c1CNCC1OCCc2ccccc21)N1CCOCC1` (stereo unspecified), where the note is “at 20 µM”, the inhibition was -0.8% (inactive). Consider `CN(C)c1ccc(/C=C(/C#N)C(=O)NCc2ccccc2)o1`, for which the inhibition (at 20 µM) was 134% (inactive). Same read-out and setting: the value for `C#CCOc1c(Br)cc(/C=C2/C(=O)ON=C2C)cc1OCC` was 4.2% (inactive); that for `Cc1ccc(C2C(C#N)=C(N)SC(N)=C2C#N)c(C)c1` was -3.6% (inactive). Consider `O=C1/C(=C/c2cccnc2)Sc2ccccc21`, for which, where the note is “at 20 µM”, the inhibition is 9.2% (inactive). Regarding `COc1cc(CNc2ccc(S(N)(=O)=O)cc2)ccc1OCC(=O)NC1CCCCC1`, the inhibition (at 20 µM) was -1% (inactive). For the molecule `c1ccc2c(c1)CC1(CCCCC1)n1nnnc1-2`, the inhibition (at 20 µM) is -1.4% (inactive). Take `COc1cc(/C=C2/C(=O)NN(c3ccc(Cl)cc3)C2=O)cc(OC)c1O`: the inhibition by setting is: (at 20 µM) 93.4% (active); under setting [1], 53.7%. Regarding `Cc1cc(O)c(C=Nc2ccc(N3CCOCC3)cc2)c(C)c1Cl`, the inhibition runs as follows: (at 20 µM) 80.4% (active); under setting [1], 73.9%. In the case of `Cc1c(N2C(=O)/C(=C/c3ccccc3)SC2=S)c(=O)n(-c2ccccc2)n1C`, the inhibition (at 20 µM) is -4.2% (inactive). Same read-out and setting: the figure for `CC(=O)NN1C(=O)c2ccccc2NC1c1ccc(N(C)C)cc1` (stereo unspecified) is -0.9% (inactive); for `O=C1S/C(=C\C=C\c2ccco2)C(=O)N1c1ccc(O)cc1` it is 78.1% (active). As to `Cc1cc(/C=C2/C(=N)N3C(=NC2=O)SN=C3S(C)(=O)=O)c(C)n1-c1ccccc1F`, the inhibition (at 20 µM) is 60.2% (active). The same measure, in the same setting: the value for `O=C(Nc1cccc(OCC(=O)N2CCOCC2)c1)c1ccc(C(F)(F)F)cc1` was 1.4% (inactive). Same read-out and setting: the figure for `O=S(=O)(Nc1ccc(-c2csc(-c3ccccc3)n2)cc1)c1ccc(F)cc1` is 0% (inactive); for `O=C1N/C(=N/NC(=O)c2cccc3ccccc23)S/C1=C\c1ccccc1OCc1ccccc1` it is 80.3% (active). As for `O=C(O)c1cccc(N/N=C/c2ccc(OC(F)(F)F)cc2)c1`, the inhibition (at 20 µM) is 26.1% (inactive).

Consider `N#Cc1cc(C(=O)c2cc(F)ccc2O)cn(-c2nccs2)c1=O`, for which, under “at 20 µM”, the inhibition was 151% (inactive). Regarding `O=C(NCC1(c2ccccc2)CCCC1)c1cccc(Br)c1`, the inhibition (at 20 µM) was -2.2% (inactive). Take `N=C1/C(=C\c2coc3ccccc3c2=O)C(=O)N=C2SC(c3ccncc3)=NN12`: the inhibition (at 20 µM) was 146% (inactive). As for `Cc1ccc(C2C(C#N)=C(N)SC(N)=C2C#N)cc1`, the inhibition (at 20 µM) is -0.7% (inactive). The same measure, in the same setting: the value for `CCCCNC(=O)Oc1c(Br)cc2sc(=O)oc2c1Br` was 54.3% (active). With `O=C(N=c1ccn(-c2nc3ccccc3nc2NS(=O)(=O)c2ccccc2)cc1)c1ccccc1Cl`, the inhibition (at 20 µM) was 24.6% (inactive). Take `COc1cc(OC)c(OC)cc1CN1CCc2ccccc2C1`: where the note is “at 20 µM”, the inhibition is 1% (inactive). Same read-out and setting: the figure for `CCn1c(=O)c2c(nc3n2CCCN3CCc2ccc(OC)c(OC)c2)n(C)c1=O` is -0.3% (inactive); for `O=c1c2ccc([N+](=O)[O-])c3cccc(c32)c2nc3ccccc3n12` it is 10.2% (inactive). Turning to `CNC(=O)c1ccc(-c2cc(C(F)(F)F)nn2C)s1`, where the note is “at 20 µM”, the inhibition was -1.4% (inactive). Turning to `CC1CCc2c(sc(NC(=O)C3c4ccccc4Oc4ccccc43)c2C(N)=O)C1` (stereo unspecified), the inhibition (at 20 µM) was -1.5% (inactive). On the same count and under the same terms, the value for `N#CC1=C(N)SC(N)=C(C#N)C1c1ccc(C(F)(F)F)cc1` was 18.6% (inactive). With `C/C(C/C(C)=C1/SC(=S)NC1=O)=C1\SC(=S)NC1=O`, the inhibition (at 20 µM) is 69.5% (active). Take `O=C(O)c1nn(-c2cccc(Cl)c2)c(=O)cc1O`: the inhibition (at 20 µM) is 24.3% (inactive). `O=C1NC(=S)S/C1=C\c1cc2ccccc2nc1N1CCCCC1`: the inhibition by setting is: (at 20 µM) 63.6% (inactive); under setting [1], 28.2%.

On to `COc1ccc(NC(C)C(=O)Nc2ccc(C#N)cc2)cc1Cl` (stereo unspecified), for which the inhibition (at 20 µM) is 0.7% (inactive). `N=c1c(S(=O)(=O)c2ccc(Cl)cc2)cc2c(=O)n3ccccc3nc2n1CCc1ccccc1`: the inhibition runs as follows: (at 20 µM) 84.1% (active); under setting [1], 74.9%. Consider `O=C1O/C(=C/C(=O)N2CCOCC2)c2ccccc21`, for which the inhibition (at 20 µM) was 1.9% (inactive).

Regarding `CCOC(=O)C1=C(O)/C(=C/c2cc(OC)c(OC)c(OC)c2)SC1=Nc1ccc(OC)cc1`, the inhibition (at 20 µM) was -0.4% (inactive). As to `COc1cc(/C=c2\sc3nc(=O)c(-c4ccccc4)nn3c2=O)ccc1OCCC(C)C`, the inhibition was 62.3% (inactive) (at 20 µM) and 39.1% under setting [1]. On to `Cc1ccc(/C=C2\SC(N3CCCC3)=NC2=O)cc1`, for which the inhibition (at 20 µM) was -0.9% (inactive). The same measure, in the same setting: the value for `COc1ccc(NC(=O)/C(C#N)=C/C=C/c2ccco2)cc1` was 80.7% (active); that for `COCCN(C(=O)C1CCC1)c1nnc(-c2cccnc2)s1` was -0.2% (inactive); that for `O=C(O)c1ccccc1-c1ccc(/C=C2\SC(=O)N(c3ccccc3)C2=O)o1` was 11% (inactive).

Regarding `O=C1OC(/C=C/c2ccc(Cl)cc2)=NC/1=C/c1ccco1`, the inhibition (at 20 µM) was 56.5% (active). Regarding `O=C(NN=C1C2CC3CC(C2)CC1C3)c1cccc(S(=O)(=O)N2CCOCC2)c1`, where the note is “at 20 µM”, the inhibition is 2.1% (inactive). `COc1ccc(CCNC(=O)C2CCC(=O)N(CC3CCCCC3)C2)cc1` (stereo unspecified): where the note is “at 20 µM”, the inhibition was 0.4% (inactive). On the same count and under the same terms, the value for `C[n+]1cc(C(=O)N2CCCCC2)ccc1/C=C/c1c[nH]c2ccccc12` was 148% (inactive).

`O=C(Nc1ccccc1)OC1C2CCC1C(N1CCCCC1)CC2` (stereo unspecified): the inhibition (at 20 µM) is 1.6% (inactive).

With `COc1ccc(-c2cc(-c3ccco3)[nH]c(=O)c2C#N)cc1OC`, the inhibition (at 20 µM) is 40.7% (inactive).

As to `COc1ccccc1N1C(=O)C2C(C(=O)c3ccccc3)=NN(c3ccccc3)C2C1=O` (stereo unspecified), the inhibition reads like this: (at 20 µM) 72.1% (inactive); under setting [1], 33.6%. With `CC1=NN(c2ccccc2)C(=O)/C1=C\c1c(C)[nH]n(-c2ccccc2)c1=O`, where the note is “at 20 µM”, the inhibition is -0.3% (inactive). On the same count and under the same terms, the value for `CC(C)=NNc1nc2sc3c(c2c(=O)[nH]1)CC(C)(C)OC3` was 6.1% (inactive); that for `N/C(=N\NC(=O)c1cccs1)c1cc2cc(Cl)ccc2oc1=O` was 2.7% (inactive).
